Experimental data as given in PubChem BioAssay AID2057 (The Scripps Research Institute Molecular Screening Center, 2009).
The whole screen tested about 320,000 compounds, of which about 2,100 (0.66%) were called active. Shown is part of a subset that was picked to be rich in actives. Values without a mark were called inactive.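 Rule for the calls: active = inhibition above the mean inhibition of all tested compounds plus 3 SD, set per campaign (cut at about 40% in these data); inactive = the rest.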

molecular target: Induced myeloid leukemia cell differentiation protein Mcl-1 (Homo sapiens) (UniProt Q07820); experiment: MCL1-BIM peptide interaction disruptors – biochemical, fluorescence polarization, primary screen (AID 2057); settings: GST-MCL1 / FITC-Bim-BH3 fluorescence polarization; at 10.9 µM; hits give high values;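 note: 0% = DMSO wells and 100% = unlabeled Bim-BH3 peptide control; higher means more loss of mP so more displacement of Bim peptide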
Sequence (Q07820 whole entry, looked up): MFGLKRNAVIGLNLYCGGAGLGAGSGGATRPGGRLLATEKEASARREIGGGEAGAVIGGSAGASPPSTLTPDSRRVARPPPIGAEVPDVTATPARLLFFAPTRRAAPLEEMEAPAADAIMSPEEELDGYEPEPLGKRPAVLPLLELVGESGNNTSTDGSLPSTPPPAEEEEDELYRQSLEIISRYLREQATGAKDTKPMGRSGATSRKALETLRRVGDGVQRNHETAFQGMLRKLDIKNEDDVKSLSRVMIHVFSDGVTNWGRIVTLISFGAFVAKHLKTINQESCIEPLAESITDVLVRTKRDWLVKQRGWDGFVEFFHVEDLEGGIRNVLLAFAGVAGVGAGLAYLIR

SMILES	inhibition
COc1ccc(NC(=O)CN(C)C(=O)c2cc(-c3ccc(C)o3)nc3ccccc23)cc1	4.98%
Cc1ccc(C2C(C#N)C(C#N)N3CCCN23)cc1 (stereo unspecified)	-13.7%
Cc1nnc(NC(=O)/C=C/c2ccco2)s1	53.5% (active)
CCC(C)CN1CCC(CO)(Cc2ccccc2Cl)CC1 (stereo unspecified)	0.34%
CCCn1c(C2CCCN2c2nc(-c3ccc(C)cc3)cs2)nc2cc(Cl)c(N3CCCCC3)cc21 (stereo unspecified)	75.2% (active)
C=C(C)CSc1nnc(-c2ccc(C)cc2)n1N	-0.24%
CCN(CC(=O)NC1CCS(=O)(=O)C1)S(=O)(=O)c1ccccc1 (stereo unspecified)	-7.02%
CC(=O)N1CCC(C(=O)OCc2ccc(Cl)cc2)(c2ccccc2)CC1	7.68%
COC(=O)C1=C(Nc2ccc(C)cc2)C=C(C)C(C(=O)OC)C1c1ccc(F)cc1 (stereo unspecified)	-0.87%
COC1=C(N2CCOCC2)C(=O)c2ccccc2C1=O	6.69%
NC(=O)C1=C[C@@H](c2ccc3c(c2)OCO3)C[C@@H](OCCCCO)O1	12.6%
COc1ccc(CCN2C(=O)N(c3ccc(OC)cc3)C(=O)C2CC(=O)Nc2ccc(OC)cc2)cc1 (stereo unspecified)	2.06%
Cc1[nH]c2ccccc2c1CCN(Cc1cccs1)C(=S)NC(C)(C)C	7.74%
O=C1N[C@@H](Cc2ccccc2)C(=O)N2[C@@H]3N(S(=O)(=O)c4ccc(F)cc4)c4ccccc4[C@]3(Br)C[C@@H]12	8.03%
O=C(N/N=C\c1cc(Br)c(Br)o1)C1COc2ccccc2O1 (stereo unspecified)	10.5%
CCC(CC)c1nnc(NC(=O)/C=C/c2ccco2)s1	-2.29%
CCCn1c(C2CCCN2c2nc(-c3ccc(OC)cc3)cs2)nc2ccccc21 (stereo unspecified)	11.8%
Oc1ccc(C2Nc3cccc4cccc(c34)N2)cc1	26.6%
CN(C(=O)COC(=O)c1cc(-c2ccco2)nc2ccccc12)C1CCS(=O)(=O)C1 (stereo unspecified)	105% (active)
CC1(C)CC(=O)C2=C(C1)NCN(CCCN1CCOCC1)C2	-0.98%
COCc1cc(=O)n2[nH]c(C)c(-c3ccccc3)c2n1	10.3%
Cc1ccc(C(=O)NC(=S)NCCN2CCOCC2)cc1	6.07%
CCC(C)(C)NC(=O)c1cc([N+](=O)[O-])ccc1N1CCCCC1	-1.47%
O=C(C/C(=N\NC(=O)c1ccccc1Br)C(F)(F)F)c1cccs1	12.5%

SMILES	inhibition
Cc1coc2c(O)cc3c(c12)OC1(N2CCCCC2)C(=O)NCCCC31 (stereo unspecified)	48.6% (active)
COc1ccc(NC(=O)C(=O)NCC(c2ccco2)N2CCc3ccccc3C2)cc1 (stereo unspecified)	2.73%
CSc1ccccc1NC(=O)c1cnc2sc(C)cn2c1=O	3.46%
CC(=O)N1c2ccc(S(=O)(=O)N3CCC(C(=O)NC4CCCCC4C)CC3)cc2CC1C (stereo unspecified)	2%
O=C(COC(=O)/C=C/c1ccc(S(=O)(=O)N2CCCCCC2)cc1)NCc1ccccc1Cl	5.88%
O=C(CCS(=O)(=O)c1ccc(Br)cc1)NCCc1ccc(Cl)cc1	-2.54%
CCOc1ccc(N2CC(C(=O)NCCN3C(=O)S/C(=C\c4cccnc4)C3=O)CC2=O)cc1 (stereo unspecified)	-2.41%
COc1cc2c(cc1OC)C(=O)NCC(C)(C)O2	5.06%
Cc1ccc(C(=O)N/N=C/c2cccc3ccccc23)cn1	-3.5%
COCCn1c(N)c(N(Cc2ccccc2)C(=O)C2CCCCC2)c(=O)[nH]c1=O	0.45%
O=C(c1ccc(F)c(S(=O)(=O)N2CCOCC2)c1)N(CCc1ccccc1)Cc1ccccc1	32.4%
CCCOc1ccc(Cl)cc1Nc1nc(NCCO)nc(N2CCCC2)n1	3.82%
COc1ccc(C2=CC(c3cccc(OC)c3)n3nnnc3N2)cc1 (stereo unspecified)	37.5%
Cc1ccnc(NC(=O)CNC(=O)c2ccccc2)c1	6.08%
CCOc1ncccc1C(=O)N(C)CC(=O)Nc1ccc(F)cc1	-10.5%
Cc1ccc(/C=C(\C#N)C(=O)Nc2cccc3ncccc23)o1	138% (active)
CN(C(=O)COC(=O)c1cc(=O)[nH]c2ccccc12)C1CCCCC1	1.49%
CCCC1OC23CCCCC2C(C#N)(C#N)C1(C#N)C(=N)O3 (stereo unspecified)	95.8% (active)
Nc1cccc2c1C(=O)N(Cc1nnc(-c3ccccc3Br)o1)C2=O	54.3% (active)
COC(=O)C(C)Sc1ccc2nnc(-c3cccc(F)c3)n2n1 (stereo unspecified)	-5.54%
C#CCNC(=O)[C@H](Cc1ccc(C(=O)c2ccccc2)cc1)NC(=O)OC(C)(C)C	-1.48%
O=C(O)c1ccccc1N=N/C(=N/Nc1cc(S(=O)(=O)O)ccc1O)c1ccccc1	62% (active)
CC[N+](C)(CC)CCC[n+]1c(-c2ccccc2)c2cc(N)ccc2c2ccc(N)cc21	122% (active)
CC(C)(C)NC(=O)COC(=O)c1cc(Br)ccc1Cl	-2.96%

SMILES	inhibition
O=C1CCN(C(=O)Nc2ccccc2)N1	-0.78%
O=[N+]([O-])c1cc([N+](=O)[O-])c(Oc2cc(F)cc(F)c2F)cc1NN1CCCCC1	-1.7%
Cc1oc2c(c1C(=O)N1CCOCC1)C(=O)c1ccccc1C2=O	-4.11%
Cc1cccc(C)c1Nc1c(-c2ccccc2O)nc2ncccn12	0.37%
COc1ncnc2c1N=C1CC(C)(C)CC(N)=C1S2	191% (active)
COc1ccccc1C(=O)N/C(=C/c1ccco1)C(=O)Nc1ccc(C(=O)O)cc1	12.1%
CN(C)S(=O)(=O)c1ccc(N/C=C(\[N+](=O)[O-])S(=O)(=O)c2ccccc2)cc1	2.14%
Cc1ccc(/C=N/NC(=O)COc2ccccc2-c2ccccc2)cc1	66.9% (active)
CCOC(=O)c1c(NC(=O)/C=C/c2ccco2)sc(C)c1C	-7.18%
Cc1c(CN2CCCCC2)c(O)n(CCO)c(=O)c1C#N	18.2%
COc1ccc(S(=O)(=O)N2CCCCC2)cc1NC(=O)c1cc([N+](=O)[O-])ccc1N1CCOCC1	3.68%
COc1cc2c(cc1OC)C(C)N(S(=O)(=O)c1cnc(Cl)c(Cl)c1)CC2 (stereo unspecified)	0.66%
CCOc1ccc(NC(=O)COc2ccc(C(=O)NC3CCCc4ccccc43)cc2OC)cc1 (stereo unspecified)	-23.3%
Cc1c(C)c(C)c(S(=O)(=O)N2CCC3(CC2)OCCO3)c(C)c1C	6.11%
CCOC(=O)C1CCN(C(=O)Nc2ccc(C)c(Cl)c2)CC1	4.72%
COC(=O)C1=C(C)Nc2ncnn2C1c1ccco1 (stereo unspecified)	9.97%
COc1ccc(CCn2c(=N)c(C(=O)NCC3CCCO3)cc3c(=O)n4cccc(C)c4nc32)cc1OC (stereo unspecified)	2%
Cc1ccc(C(=O)NC(=S)Nc2ccccc2C)cc1	4.14%
O=C(CSc1ncccn1)N1CCCC1	9.67%
Cn1ccs/c1=N\S(=O)(=O)c1ccc(C(C)(C)C)cc1	5.09%
Cc1c(CC(=O)N2CCN(C(=O)C3COc4ccccc4O3)CC2)c(=O)oc2c(O)c(O)ccc12 (stereo unspecified)	57.5% (active)
Cc1ccc(C(=O)N/N=C\c2cc(Br)c(Br)o2)cn1	46% (active)
Cc1nn(C(=O)c2ccoc2C)c(N)c1-c1ccccc1	193% (active)
Cn1cnnc1SCc1nnc(-c2ccccc2Br)o1	5.99%

SMILES	inhibition
O=C(CC1N=C2c3ccccc3N=C(SCc3ccccc3Cl)N2C1=O)NCc1ccco1 (stereo unspecified)	19.4%
COC(=O)c1ccccc1NC(=O)CSc1nc2c(c(=O)[nH]1)CCC2	0.89%
COC(=O)c1sc(C(F)(F)F)c(-c2ccccc2)c1S(=O)(=O)N(C)C	4.01%
Cc1cc(C)c(/C=C2\C(=O)Nc3ccccc32)[nH]1	180% (active)
Cn1c2ccccc2c(=O)c2c(=O)n(Cc3ccco3)c(COc3ccccc3)nc21	60.6% (active)
Oc1ccc(-c2onc3ccc(Cl)cc23)cc1	-2.01%
O=c1[nH]c(=O)c2nc3ccccc3nc2[nH]1	40.2% (active)
CC(=O)c1ccc(N2C(=NC(=O)C(C)C)SC3CS(=O)(=O)CC32)cc1 (stereo unspecified)	2.13%
COC/C=C/C1=CC2=CC(=O)C(C)(OC(=O)CCC(=O)OC)C(=O)C2=CO1 (stereo unspecified)	64.3% (active)
CC(C)c1csc(CN2CCC(CO)(Cc3ccccc3)CC2)n1	8.03%
Cc1cccn2c(=O)c3cc(C#N)c(=NC(=O)c4cccnc4)n(CC4CCCO4)c3nc12 (stereo unspecified)	44.1% (active)
CNC(=O)N1c2ccccc2C=Cc2ccccc21	-1.86%
Cc1cc(C)cc(OCC(=O)Nc2ccc(N3CCOCC3)cc2N2CCOCC2)c1	1.14%
CCOc1cc(C(=S)N2CCOCC2)ccc1OS(=O)(=O)c1ccc(Br)cc1	2.62%
CC12CCC(C(=O)N(NC(=O)c3ccccc3O)C1=O)C2(C)C (stereo unspecified)	42.7% (active)
Oc1cc2c(cc1O)CN(C(=S)NCCc1ccc(Cl)cc1)CCC2	34.4%
Cc1ccc(-c2nc(SCC(=O)Nc3ccccc3OC(F)F)c3c(C)c(C(=O)O)sc3n2)cc1	54.1% (active)
CCCC[C@@H]1CN=C(N)N1CCc1cc(C(F)(F)F)cc(C(F)(F)F)c1	10.6%
CCCn1c(O)c(CN2CCCC(C)C2)c(C)c(C#N)c1=O (stereo unspecified)	57.2% (active)
CCC1CCCCN1C(=S)Nc1ccc(SC(F)F)cc1 (stereo unspecified)	7.19%
COc1ccc2[nH]c(C)c(CCN(Cc3cccs3)C(=S)Nc3ccccc3OC)c2c1	65.3% (active)
CC[C@]1(O)CC2CN(CCc3c([nH]c4ccccc34)[C@@](C(=O)OC)(c3cc4c(cc3OC)N(C=O)[C@H]3[C@@](O)(C(=O)OC)[C@H](OC(C)=O)[C@]5(CC)C=CCN6CC[C@]43[C@@H]65)C2)C1 (stereo partly specified)	20.2%
CCNC(=O)CC1C(=O)N(c2ccc(OC)cc2)C(=S)N1CCc1ccncc1 (stereo unspecified)	-3.91%
CC(CC(=O)N1CCN(c2ccccc2)CC1)S(=O)(=O)c1ccc2c(c1)NC(=O)CS2 (stereo unspecified)	-2.69%
